Measurements from PubChem BioAssay (EPA / NIEHS).
Records with an inconclusive call do not appear. Some structures have more than one record in an assay (separate samples or runs), and their calls can disagree. Activity calls are given as the source filed them. How the source made its calls, unless noted: active means hit-call score of the fitted dose curve at least 0.9, where 1 is the maximum; inactive means score below 0.9.

Assays:
[1] = CCTE_Deisenroth_5AR_NBTE_donor: CCTE's 5alpha-reductase NanoBRET Target Engagement Assay […], Deisenroth Lab (AID 2284319); details: actives raise or lower the signal
Method in brief: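 HEK293T cells were reverse transfected with an SRD5A2-NanoLuc vector for 20 h, exposed to test chemical (8 points, 10 nM - 29.9 uM) for 3 h, then testosterone tracer for 2 h more. Donor luminescence (460 nm) was read; bidirectional fit versus DMSO.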

[2] = CCTE_Deisenroth_5AR_NBTE_acceptor: CCTE's 5alpha-reductase NanoBRET Target Engagement Assay - Autofluorescence Screen, Deisenroth Lab (AID 2284321); details: actives raise or lower the signal;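 further: compound fluorescence in the acceptor channel under 460 nm excitation flags autofluorescence artifacts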
Method in brief: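 Autofluorescence counter-screen: chemicals at an assumed nominal 100 uM in DMSO were scanned in three independent runs with 460 nm excitation. Gain or loss of acceptor signal was fitted bidirectionally against DMSO.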

[3] = tested on: SRD5A2 (gene 6716); assay: CCTE_Deisenroth_5AR_NBTE_ratio: CCTE's 5alpha-reductase NanoBRET Target Engagement Assay - Ratio, Deisenroth Lab (AID 2284322); details: actives raise or lower the signal
Method in brief: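 Reverse-transfect HEK293T with pNLF1-C-SRD5A2, express 20 h. Pre-incubate cells with chemical 3 h (8-point series, 10 nM - 29.9 uM, duplicate). Add testosterone tracer, 2 h more. Add substrate/inhibitor, read donor and acceptor emission.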

[4] = read-out: CD69, CD69 (gene 969); assay: BSK_LPS_CD69: BioMAP Diversity Plus: LPS Assay for CD69 Biomarker Activity (AID 2284303); details: primary human HUVEC with PBMC
Method in brief: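 Human umbilical vein endothelial cells co-cultured with PBMC under LPS stimulation, chemical exposure 24 h; cell-surface CD69 measured by ELISA and fitted in the positive direction versus DMSO.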

[5] = tested on: Brachyury (BRA) Protein Expression, Deisenroth Lab, TBXT (gene 6862); assay: CCTE_Deisenroth_DEVTOX-GLR_legacy_Bra: (Legacy) CCTE's DevTox GLR-Endo Assay Evaluation of Brachyury (BRA) Protein Expression, Deisenroth Lab (AID 2284329)
Method in brief: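 RUES2-GLR human pluripotent cells differentiated 48 h with two 24-h-interval chemical exposures (1 nM - 200 uM, 10 points); fixed, nuclear-stained, imaged. Bra+ cell percentage (intensity 5x BMAD above pluripotent control median) fitted relative to 0.2% DMSO.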

[6] = CCTE_Deisenroth_DEVTOX-GLR_legacy_CellCount: (Legacy) Viability Assessment in CCTE's DevTox GLR-Endo Assay, Deisenroth Lab (AID 2284331); details: actives raise or lower the signal
Method in brief: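 RUES2-GLR human pluripotent cells were seeded 24 h, then differentiated 48 h with two compound doses at 24 h intervals (10-point, 1 nM - 200 uM). Fixed nuclei were imaged and counted; bidirectional fitting versus 0.2% DMSO.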

[7] = IUF_NPC2a_radial_glia_migration_120hr: Leibniz Research Institute for Environmental Medicine (IUF) 120-hour Neural Progenitor Cell Migration Assay for Radial Glia Migration (NPC2a) (AID 2284298)
Method in brief: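 Human fetal-cortex neural progenitor spheres (0.3 mm) plated on poly-D-lysine/laminin in N2 differentiation medium, exposed 120 h at 37C with half-medium renewal at day 3. Radial glia migration distance (um) measured from Hoechst-stained nuclei images; DMSO baseline.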

[8] = IUF_NPC2a_radial_glia_migration_72hr: Leibniz Research Institute for Environmental Medicine (IUF) 72-hour Neural Progenitor Cell Migration Assay for Radial Glia Migration (NPC2a) (AID 2284299)
Method in brief: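 Human fetal cortex (GW 16-19) neural progenitor spheres, 0.3 mm, plated on poly-D-lysine/laminin in N2 differentiation medium with compound from day 0. Radial glia migration distance (um, sphere core edge to migration edge) measured manually in four directions on 72 h brightfield images; well mean used.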

[9] = IUF_NPC2b_neuronal_migration_120hr: Leibniz Research Institute for Environmental Medicine (IUF) 120-hour Neural Progenitor Cell Migration Assay for Neuron Migration (NPC2b) (AID 2284300)
Method in brief: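 0.3 mm hNPC spheres on poly-D-lysine/laminin in N2 differentiation medium exposed 120 h, half-medium refresh day 3; 7 concentrations, DMSO max 0.1%. Neuron (TUBB3) distance from sphere core by ICC imaging, normalised to radial glia migration.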

[10] = IUF_NPC3_neuronal_differentiation_120hr: Leibniz Research Institute for Environmental Medicine (IUF) 120-hour Neuronal Differentiation Assay (NPC3) (AID 2284301)
Method in brief: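 Primary human fetal neural progenitor spheres (GW 16-19, 0.3 mm) plated on poly-D-lysine/laminin in N2 medium, exposed from day 0 for 120 h with half-medium refresh at day 3. TUBB3+ cells as percent of Hoechst nuclei in migration area; DMSO baseline.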

[11] = IUF_NPC4_neurite_length_120hr: Leibniz Research Institute for Environmental Medicine (IUF) 120-hour Neuronal Morphology Assay for Neurite Length (NPC4) (AID 2284302)
Method in brief: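 Human fetal cortex (GW 16-19) neural progenitor spheres, 0.3 mm, were plated on poly-D-lysine/laminin in N2 differentiation medium and exposed from day 0 for 120 h, half-feeding at day 3. Mean TUBB3+ neurite length (µm) came from skeletonized images, relative to DMSO.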

[12] = IUF_NPC5_oligodendrocyte_differentiation_120hr: Leibniz Research Institute for Environmental Medicine (IUF) 120-hour Oligodendrocyte Differentiation Assay (NPC5) (AID 2284304; active means hit-call score of the fitted dose curve at least 0.9, where 1 is the maximum;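 further: primary human fetal neural progenitor spheres plated to migrate and differentiate; share of O4-positive cells among Hoechst nuclei found by CNN image analysis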)
Method in brief: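 Human fetal neural progenitor spheres (0.3 mm) plated on poly-D-lysine/laminin in N2 differentiation medium and exposed for 120 h at 7 concentrations, with half-medium renewal at day 3. O4-positive cells identified by CNN, expressed as percent of Hoechst nuclei.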

[13] = IUF_NPC4_neurite_area_120hr: Leibniz Research Institute for Environmental Medicine (IUF) 120-hour Neuronal Morphology Assay for Neurite Area (NPC4) (AID 2284305; active means hit-call score of the fitted dose curve at least 0.9, where 1 is the maximum)
Method in brief: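 Human fetal cortex-derived neural progenitor spheres (0.3 mm, GW 16-19) plated on poly-D-lysine/laminin in N2 differentiation medium and exposed from day 0 for 120 h across 7 concentrations plus solvent control. Neurite area is mean pixel area per TUBB3-positive neuron via skeletonization, analysed relative to DMSO.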

[14] = IUF_NPC2-5_cytotoxicity_72hr: Cytotoxicity Assessment at 72 hours in the Leibniz Research Institute for Environmental Medicine (IUF) Neural Progenitor Cell Migration and Differentiation Assay for Cytotoxicity (NPC2-5) (AID 2284306; active means hit-call score of the fitted dose curve at least 0.9, where 1 is the maximum;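 further: LDH release into supernatant measured by resorufin fluorescence marking membrane damage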)
Method in brief: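 Human fetal (GW 16-19) neural progenitor spheres, 0.3 mm, plated on poly-D-lysine/laminin in N2 differentiation medium and exposed from day 0 to 7 concentrations plus solvent control (DMSO ≤0.1%). LDH-dependent resazurin-to-resorufin fluorescence in supernatant at 72 h.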

[15] = IUF_NPC2-5_cytotoxicity_120hr: Cytotoxicity Assessment at 120 hours in the Leibniz Research Institute for Environmental Medicine (IUF) Neural Progenitor Cell Migration and Differentiation Assay (NPC2-5) (AID 2284307; active means hit-call score of the fitted dose curve at least 0.9, where 1 is the maximum;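 further: LDH released into supernatant as membrane damage marker via resorufin fluorescence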)
Method in brief: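 Human fetal (GW 16-19) neural progenitor spheres (0.3 mm) plated on poly-D-lysine/laminin in N2 differentiation medium, exposed 120 h with half-medium renewal at day 3; 7 concentrations plus solvent control, DMSO ≤0.1%. LDH release in supernatant read by resorufin fluorescence.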

[16] = IUF_NPC2-5_cell_number_120hr: Cell Number Assessment at 120 hours in the Leibniz Research Institute for Environmental Medicine (IUF) Neural Progenitor Cell Migration and Differentiation Assay (NPC2-5) (AID 2284308);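 further: count of Hoechst-stained nuclei in migration zone around plated human neural progenitor spheres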
Method in brief: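 Human fetal neural progenitor spheres (0.3 mm) plated on poly-D-lysine/laminin in N2 differentiation medium, exposed five days across 7 concentrations with half-medium refresh at day 3. Hoechst-positive nuclei counted in migration area at 120 h, relative to DMSO.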

[17] = IUF_NPC2-5_viability_120hr: Viability Assessment at 120 hours in the Leibniz Research Institute for Environmental Medicine (IUF) Neural Progenitor Cell Migration and Differentiation Assay (NPC2-5) (AID 2284312)
Method in brief: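 Human fetal (GW 16-19) neural progenitor spheres of 0.3 mm were plated on poly-D-lysine/laminin in N2 differentiation medium and exposed from day 0 for 120 h, with half-medium refresh at day 3. Viability was read as alamar blue resazurin-to-resorufin fluorescence against DMSO.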

[18] = TAMU_PeakParms_SingleDonor1434_Asystole: Texas A&M University (TAMU) 1.5-hr Human Induced Pluripotent Stem Cell (iPSC)-derived Cardiomyocytes Calcium (Ca+2) Flux Assay for Cardiotoxicity: Asystole (quiescence of beating) (AID 2284328; active means hit-call score of the fitted dose curve at least 0.9, where 1 is the maximum)
Method in brief: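 Human iPSC-derived cardiomyocytes (donor 1434) were exposed to 0.2, 1, 10 and 100 uM compound in 0.5% DMSO for 90 min at 37C. Ca2+-dye fluorescence gave average peak frequency; POD is EC95, a 95% beat-rate drop versus DMSO.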

[19] = tested on: TTR (gene 7276); assay: CCTE_GLTED_hTTR_0.5uM: CCTE's human Transthyretin (hTTR) Inhibition Assay, with 0.5uM TTR, Great Lakes Toxicology and Ecology Division (GLTED) Lab (AID 2284320)
Method in brief: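 Cell-free displacement assay in which human TTR at 0.5 uM was incubated with test chemical for 2 h. Displacement of the ANSA probe was read by fluorescence at 380 nm excitation/475 nm emission. Loss of signal was fitted in the positive direction versus DMSO.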

Compound: COc1ccc(N=Nc2cc(C)c(N=Nc3ccc(S(=O)(=O)O)cc3)cc2OC)cc1
- AC50 [1]: 50000 nM (active)
- AC50 [2]: 40600 nM (active)
- AC50 [3]: 87000 nM (active)

Compound: C=CC(C)(O)CCC=C(C)C (stereo not given)
- outcome [4]: inactive

Compound: CS(=O)(=O)OCCCCOS(C)(=O)=O
- outcome [5]: inactive
- AC50 [6]: 14600 nM (active)

Compound: Cc1cc(S(=O)(=O)O)ccc1N=Nc1c(O)ccc2ccccc12
- AC50 [1]: 18300 nM (active)
- outcome [2]: inactive
- AC50 [3]: 25000 nM (active)

Compound: O=[N+]([O-])c1ccc(O)cc1C(F)(F)F
- outcome [1]: inactive
- outcome [2]: inactive
- AC50 [3]: 50000 nM (active)

Compound: Nc1ccc(N)c2c1C(=O)c1ccccc1C2=O
- outcome [1]: inactive
- AC50 [2]: 7650 nM (active)
- AC50 [3]: 2080 nM (active)

Compound: CCOC(=O)C(C#N)=C(c1ccccc1)c1ccccc1
- AC50 [4]: 27900 nM (active)
- outcome [4]: inactive

Compound: C=CC(=O)OCCCC
- outcome [1]: inactive
- outcome [2]: inactive
- outcome [3]: inactive

Compound: Oc1c(Cl)cc(Cl)c(Cl)c1Cc1c(O)c(Cl)cc(Cl)c1Cl
- AC50 [7]: 272 nM (active)
- AC50 [8]: 380 nM (active)
- AC50 [9]: 566 nM (active)
- AC50 [10]: 472 nM (active)
- AC50 [11]: 168 nM (active)
- AC50 [12]: 75.1 nM (active)
- AC50 [13]: 264 nM (active)
- AC50 [14]: 702 nM (active)
- AC50 [15]: 295 nM (active)
- AC50 [16]: 204 nM (active)
- AC50 [17]: 147 nM (active)
- AC50 [18]: 2110 nM (active)

Compound: CC(=O)O[C@H]1C[C@@H]2CC[C@@]1(C)C2(C)C
- outcome [1]: inactive
- outcome [2]: inactive
- outcome [3]: inactive

Compound: Clc1ccc(C(c2ccccc2Cl)C(Cl)Cl)cc1 (stereo not given)
- outcome [1]: inactive
- outcome [2]: inactive
- outcome [3]: inactive

Compound: N[C@@H](Cc1cc(I)c(Oc2cc(I)c(O)c(I)c2)c(I)c1)C(=O)O
- AC50 [19]: 205 nM (active)

Compound: O=C(Nc1ccc2c(O)c(N=Nc3ccc(N=Nc4ccc(S(=O)(=O)O)cc4)cc3)c(S(=O)(=O)O)cc2c1)c1ccccc1
- outcome [4]: inactive
- AC50 [1]: 9980 nM (active)
- outcome [2]: inactive
- AC50 [3]: 11600 nM (active)

Compound: CC(CN=Cc1ccccc1O)N=Cc1ccccc1O (stereo not given)
- outcome [4]: inactive
- outcome [1]: inactive
- outcome [2]: inactive
- outcome [3]: inactive

Compound: Cc1ccc(S(=O)(=O)Oc2ccc(N=Nc3ccc(-c4ccc(N=Nc5c(O)ccc6cc(S(=O)(=O)O)cc(S(=O)(=O)O)c56)c(C)c4)cc3C)cc2)cc1
- outcome [1]: inactive
- outcome [2]: inactive
- AC50 [3]: 11900 nM (active)
